# Laboratory results from PubChem BioAssay (EPA / NIEHS).
# Results filed as inconclusive are left out. Active and inactive are the calls of the source. Rule for the calls: active = hit-call score of the fitted dose curve at least 0.9, where 1 is the maximum; inconclusive = response in the unintended direction; inactive = score below 0.9.
# Target: human Constitutive Androstane Receptor (CAR), NR1I3 (gene 9970) (UniProt Q14994)
# Experiment: NVS_NR_hCAR_Antagonist: NovaScreen (NVS) Nuclear Receptor Binding Assay for human Constitutive Androstane Receptor Antagonism (CAR) (AID 2283344)
# In short: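 Single 25 uM duplicate primary screen, with concentration-series follow-up on actives. Cell-free binding format run in antagonist mode, TR-FRET signal taken 1 h post-dose; activity is signal loss relative to DMSO.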
# Chain of human Constitutive Androstane Receptor (CAR), NR1I3 (gene 9970) (Q14994 whole entry, looked up): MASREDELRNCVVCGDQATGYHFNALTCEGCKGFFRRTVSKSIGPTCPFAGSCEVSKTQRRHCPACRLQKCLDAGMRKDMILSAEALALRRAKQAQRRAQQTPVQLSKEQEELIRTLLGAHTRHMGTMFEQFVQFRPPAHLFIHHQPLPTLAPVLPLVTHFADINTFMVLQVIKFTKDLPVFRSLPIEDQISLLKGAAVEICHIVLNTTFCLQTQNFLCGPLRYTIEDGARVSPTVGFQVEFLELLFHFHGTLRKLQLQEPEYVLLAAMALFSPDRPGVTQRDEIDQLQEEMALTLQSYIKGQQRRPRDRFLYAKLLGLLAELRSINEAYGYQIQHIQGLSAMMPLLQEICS
row,Compound,outcome
1,O=C(O)CCCOc1ccc(Cl)cc1Cl,inactive
2,CNC(=O)Oc1ccccc1OC(C)C,inactive
3,CCCN(CCC)c1c([N+](=O)[O-])cc(C(F)(F)F)cc1[N+](=O)[O-],inactive
4,CN1CSC(=S)N(C)C1,inactive
5,O=S1OCC2C(CO1)C1(Cl)C(Cl)=C(Cl)C2(Cl)C1(Cl)Cl (stereo unspecified),inactive
6,CNC(=O)/C=C(\C)OP(=O)(OC)OC,inactive
7,Cc1cc(C)nc(NC(=O)NS(=O)(=O)c2ccccc2C(=O)OC2COC2)n1,inactive

# Target: bovine Estrogen Receptor (ER), ESR1 (gene 407238) (UniProt P49884)
# Sequence (P49884 whole entry, looked up): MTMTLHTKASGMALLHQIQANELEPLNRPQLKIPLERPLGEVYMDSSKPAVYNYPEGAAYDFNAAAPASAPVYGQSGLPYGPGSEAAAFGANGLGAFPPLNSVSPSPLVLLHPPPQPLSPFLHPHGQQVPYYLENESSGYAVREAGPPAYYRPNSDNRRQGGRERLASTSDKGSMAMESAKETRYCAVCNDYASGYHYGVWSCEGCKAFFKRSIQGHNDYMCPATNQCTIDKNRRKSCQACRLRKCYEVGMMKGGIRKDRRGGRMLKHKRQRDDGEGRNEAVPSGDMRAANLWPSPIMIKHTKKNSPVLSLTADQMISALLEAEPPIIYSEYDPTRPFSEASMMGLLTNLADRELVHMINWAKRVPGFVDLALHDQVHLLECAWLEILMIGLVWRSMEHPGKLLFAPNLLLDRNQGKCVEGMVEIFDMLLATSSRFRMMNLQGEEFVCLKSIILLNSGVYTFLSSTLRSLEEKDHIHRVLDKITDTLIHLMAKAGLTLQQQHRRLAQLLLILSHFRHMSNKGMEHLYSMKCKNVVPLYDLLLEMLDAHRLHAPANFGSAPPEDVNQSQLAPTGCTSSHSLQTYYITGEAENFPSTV
# Experiment: NVS_NR_bER: NovaScreen (NVS) Nuclear Receptor Binding Assay for bovine Estrogen Receptor (ER) (AID 2283345);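 note: actives lower the bound radioligand count which means they displace the ER ligand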
# In short: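 Displacement of a radioligand from estrogen receptor in bovine uterine membrane preparations; scintillation signal taken at 18 hours, DMSO as baseline. Single-concentration duplicates (25 uM) preceded concentration-response follow-up of actives.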
row,Compound,outcome
1,CNC(=O)Oc1ccccc1OC(C)C,inactive
2,COC(=O)c1ccccc1S(=O)(=O)NC(=O)N(C)c1nc(C)nc(OC)n1,inactive
3,COC(=O)c1ccccc1CS(=O)(=O)NC(=O)Nc1nc(OC)cc(OC)n1,inactive

# Target: Bile acid receptor (Homo sapiens) (UniProt Q96RI1)
# Sequence (Q96RI1 whole entry, looked up): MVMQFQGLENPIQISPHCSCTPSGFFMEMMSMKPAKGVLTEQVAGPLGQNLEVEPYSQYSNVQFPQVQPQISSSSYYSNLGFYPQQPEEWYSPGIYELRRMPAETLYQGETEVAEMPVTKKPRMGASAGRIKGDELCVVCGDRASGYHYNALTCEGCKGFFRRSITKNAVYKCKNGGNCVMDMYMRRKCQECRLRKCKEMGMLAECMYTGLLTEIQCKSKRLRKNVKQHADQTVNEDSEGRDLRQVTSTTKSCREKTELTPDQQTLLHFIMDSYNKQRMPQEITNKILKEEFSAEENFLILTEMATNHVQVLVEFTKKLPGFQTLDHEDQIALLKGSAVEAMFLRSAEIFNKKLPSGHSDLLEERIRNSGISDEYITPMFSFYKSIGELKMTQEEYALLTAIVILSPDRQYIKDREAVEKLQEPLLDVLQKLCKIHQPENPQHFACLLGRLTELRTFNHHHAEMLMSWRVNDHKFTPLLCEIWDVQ
# Experiment: NVS_NR_hFXR_Agonist: NovaScreen (NVS) Nuclear Receptor Binding Assay for human Farnesoid X Receptor Agonism (FXR) (AID 2283347)
# In short: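 Agonist-mode FXR assay read by time-resolved FRET 1 h after compound addition, using isolated human receptor protein without cells. Duplicate 25 uM single-point primary screen, concentration series for confirmed actives; DMSO as baseline.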
row,Compound,outcome
1,OCCOc1ccccc1,inactive
2,COC(=O)c1ccccc1S(=O)(=O)NC(=O)N(C)c1nc(C)nc(OC)n1,inactive
3,COC(=O)c1ccccc1CS(=O)(=O)NC(=O)Nc1nc(OC)cc(OC)n1,inactive
4,Cc1cc(C)nc(NC(=O)NS(=O)(=O)c2ccccc2C(=O)OC2COC2)n1,inactive

# Target: Estrogen receptor (Homo sapiens) (UniProt P03372)
# Sequence (P03372 whole entry, looked up): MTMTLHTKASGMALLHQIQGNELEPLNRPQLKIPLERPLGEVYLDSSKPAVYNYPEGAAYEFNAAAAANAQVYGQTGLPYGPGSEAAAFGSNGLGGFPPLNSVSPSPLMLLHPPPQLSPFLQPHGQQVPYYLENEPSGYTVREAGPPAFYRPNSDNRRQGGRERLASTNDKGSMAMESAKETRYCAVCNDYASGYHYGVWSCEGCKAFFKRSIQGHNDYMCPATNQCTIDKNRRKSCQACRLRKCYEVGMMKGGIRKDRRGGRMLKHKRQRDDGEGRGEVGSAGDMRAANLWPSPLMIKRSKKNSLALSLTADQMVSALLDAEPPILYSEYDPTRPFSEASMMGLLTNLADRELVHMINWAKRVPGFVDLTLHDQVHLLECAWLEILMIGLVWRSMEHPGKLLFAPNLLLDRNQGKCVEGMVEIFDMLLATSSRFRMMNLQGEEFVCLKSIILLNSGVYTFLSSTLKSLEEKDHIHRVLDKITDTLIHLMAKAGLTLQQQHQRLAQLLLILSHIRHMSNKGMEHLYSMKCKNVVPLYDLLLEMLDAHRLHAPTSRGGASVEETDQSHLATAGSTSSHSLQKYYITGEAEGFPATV
# Experiment: NVS_NR_hER: NovaScreen (NVS) Nuclear Receptor Binding Assay for human Estrogen Receptor (ER) (AID 2283348)
# In short: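 MCF7-derived receptor extract, radiolabelled ligand, competitive displacement. Read: scintillation counts at 18 h. DMSO = negative control/baseline. Primary 25 uM duplicate; follow-up concentration–response.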
row,Compound,outcome
1,O=C(NC(=O)c1c(F)cccc1F)Nc1ccc(OC(F)(F)C(F)OC(F)(F)F)c(Cl)c1 (stereo unspecified),inactive
2,CCCN(CCC)c1c([N+](=O)[O-])cc(C(F)(F)F)cc1[N+](=O)[O-],inactive
3,COP(=O)(OC)OC=C(Cl)Cl,inactive
4,COC(=O)c1ccccc1S(=O)(=O)NC(=O)N(C)c1nc(C)nc(OC)n1,inactive
5,CN1CSC(=S)N(C)C1,inactive
6,O=S1OCC2C(CO1)C1(Cl)C(Cl)=C(Cl)C2(Cl)C1(Cl)Cl (stereo unspecified),inactive
7,COC(=O)c1ccccc1CS(=O)(=O)NC(=O)Nc1nc(OC)cc(OC)n1,inactive

# Target: Estrogen receptor (Homo sapiens) (UniProt P03372)
# Experiment: OT_ER_ERaERa_1440: Odyssey Thera (OT) 24-hour HEK293T Protein-Complementation Assay for Estrogen Receptor-alpha/-alpha Homodimer (AID 2283349);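 note: hits raise fluorescence above DMSO for agonists and antagonists alike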
# In short: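 Cells (HEK293T) carrying the fragment-tagged ERα LBD (aa 310-547) pair are treated with chemical for 24 hours. Nuclear and/or cytoplasmic fluorescence is then quantified on a laser scanning cytometer. Activity is scored as signal gain against DMSO.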
row,Compound,outcome
1,CCC(C)(C)C(=O)OC1=C(c2ccc(Cl)cc2Cl)C(=O)OC12CCCCC2,inactive
2,CCC(C)Nc1c([N+](=O)[O-])cc(C(C)(C)C)cc1[N+](=O)[O-] (stereo unspecified),inactive
3,O=C(NC(=O)c1c(F)cccc1F)Nc1ccc(OC(F)(F)C(F)OC(F)(F)F)c(Cl)c1 (stereo unspecified),inactive
4,OCCOc1ccccc1,inactive
5,CNC(=O)Oc1ccccc1OC(C)C,inactive
6,CCCN(CCC)c1c([N+](=O)[O-])cc(C(F)(F)F)cc1[N+](=O)[O-],inactive
7,CCOC1Oc2ccc(OS(C)(=O)=O)cc2C1(C)C (stereo unspecified),inactive
8,CC1(c2ccc(Oc3ccccc3)cc2)OC(=O)N(Nc2ccccc2)C1=O (stereo unspecified),inactive
9,Clc1ccccc1-c1nnc(-c2ccccc2Cl)nn1,inactive
10,COP(=O)(OC)OC=C(Cl)Cl,inactive
11,C#CCN1C(=O)COc2cc(F)c(N3C(=O)C4=C(CCCC4)C3=O)cc21,inactive
12,CNC(=O)Oc1cccc(N=CN(C)C)c1,inactive
13,CCC(C)(NC(=O)c1cc(Cl)c(C)c(Cl)c1)C(=O)CCl (stereo unspecified),inactive
14,CCN(CC)C(=O)SCc1ccc(Cl)cc1,inactive
15,CN1CSC(=S)N(C)C1,inactive
16,CCc1ccc(C(=O)NN(C(=O)c2cc(C)cc(C)c2)C(C)(C)C)cc1,inactive
17,O=S1OCC2C(CO1)C1(Cl)C(Cl)=C(Cl)C2(Cl)C1(Cl)Cl (stereo unspecified),inactive
18,CC(C)N(C(=O)COc1nnc(C(F)(F)F)s1)c1ccc(F)cc1,inactive
19,CNC(=O)/C=C(\C)OP(=O)(OC)OC,inactive
20,Cc1[nH]c(=O)n(C(C)(C)C)c(=O)c1Cl,inactive
